Several values for one entry are separate records, joined by “and”; a condition that tells them apart may be missing. Equal values may be shown once. Records with an inconclusive call do not appear. A call without a number means that no potency is given here. Activity calls are given as the source filed them. Unless noted, calls follow the shape of the full dose curve.
Columns and labels:
[1] = qHTS assay for small molecule antagonists of peroxisome proliferator-activated receptor delta signaling (AID 588535; active = well fitted inhibition curve with a large enough effect in the signal ratio, with a control signal flat, not every such curve was filed as active; the % refers to the signal ratio;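 as to max response: cells co-treated with a PPAR-delta agonist as stimulator during compound exposure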); settings: HEK293T PPARd-UAS-bla, beta-lactamase FRET ratio, 18 h; 460 nm channel
Outline: (§1)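 GeneBLAzer PPAR-delta-UAS-bla HEK293T cells in medium with 2% charcoal/dextran FBS were preincubated 5 hrs at 37 C, then given compounds, incubated 18 hrs at 37 C, and read by CCF4 beta-lactamase fluorescence; IC50 from Hill fits.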

[2] = target: Peroxisome proliferator-activated receptor delta (Homo sapiens) (UniProt Q03181); assay: as above; settings: HEK293T PPARd-UAS-bla, beta-lactamase FRET ratio, 18 h; series mostly up to 76.7 µM
Outline: as §1

[3] = target: Peroxisome proliferator-activated receptor gamma (Homo sapiens) (UniProt P37231); assay: qHTS assay for small molecule agonists of peroxisome proliferator-activated receptor gamma signaling (AID 588536; active = well fitted curve in the direction sought with a large enough effect in the signal ratio, with a control signal flat, not every such curve was filed as active; the % refers to the signal ratio); settings: HEK293 PPARg-UAS-bla, beta-lactamase ratio, 16 h, percent of rosiglitazone response, DMSO as zero; series mostly up to 76.7 µM
Outline: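 HEK293 UAS-bla reporter line, 1% charcoal/dextran FBS; titration, 16 h, 37 C; CCF4 loading 2 h RT; fluorescence 460/530 nm. Normalized to rosiglitazone 2 uM = 100%, DMSO = 0%.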

[4] = target: Vitamin D3 receptor (Homo sapiens) (UniProt P11473); assay: qHTS assay for small molecule antagonists of vitamin D receptor signaling (AID 588541); settings: HEK293T VDR-UAS-bla, beta-lactamase ratio, antagonist mode; series mostly up to 76.7 µM;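 also: receptor activated by calcitriol during compound treatment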
Outline: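 VDR-UAS-bla HEK293T cells (2000/well, 2% charcoal-stripped FBS) were treated with titrated compounds plus 1-alpha,25-dihydroxyvitamin D3 (50 nM or 3 nM final) for 16 h at 37 C. CCF4 beta-lactamase fluorescence was read; Hill fits gave IC50.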

[5] = qHTS assay for small molecule agonists of retinoid X receptor alpha signaling (AID 588544); settings: HEK293T RXRa-UAS-bla, beta-lactamase reporter, 18 h; 530 nm emission
[6] = target: Retinoic acid receptor RXR-alpha (Homo sapiens) (UniProt P19793); assay: as above; settings: HEK293T RXRa-UAS-bla, beta-lactamase reporter, 18 h; series mostly up to 76.7 µM
[7] = target: Thyroid hormone receptor beta (Homo sapiens) (UniProt P10828); assay: qHTS assay for small molecule agonists of thyroid hormone receptor beta signaling (AID 588545); settings: TR-UAS-bla GripTite HEK 293, beta-lactamase ratio, agonist mode, 18 h; series mostly up to 76.7 µM; also: potency is read from the fitted curve at half-maximal effect
Outline: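 Compounds were tested as agonists in TR-UAS-bla-GripTite HEK 293 cells. After 18 hrs at 37 C, CCF4 substrate was added and fluorescence read after 2 hrs at room temperature.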

[8] = target: Glucocorticoid receptor (Homo sapiens) (UniProt P04150); assay: qHTS assay for small molecule antagonists of glucocorticoid receptor signaling (AID 588533; active = well fitted inhibition curve with a large enough effect in the signal ratio, with a control signal flat, not every such curve was filed as active; the % refers to the signal ratio;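 also: cells stimulated with 2 nM dexamethasone as agonist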; also: potency is read from the fitted curve at half-maximal effect); settings: HeLa MMTV-bla, GRE beta-lactamase ratio, antagonist mode, 18 h; series mostly up to 76.8 µM
Outline: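 Antagonist-mode qHTS: compound titrations added to GRE-bla HeLa cells, then dexamethasone 2 nM final; 18 h, 37 C. CCF4 FRET fluorescence normalized to dexamethasone and DMSO; IC50 from Hill fit.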

[9] = target: Peroxisome proliferator-activated receptor gamma (Homo sapiens) (UniProt P37231); assay: qHTS assay for small molecule antagonists of peroxisome proliferator-activated receptor gamma signaling (AID 588537; active = well fitted inhibition curve with a large enough effect in the signal ratio, with a control signal flat, not every such curve was filed as active; the % refers to the signal ratio;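 also: reporter cells co-stimulated with 50 nM rosiglitazone agonist during compound treatment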); settings: HEK293 PPARg-UAS-bla, beta-lactamase ratio, antagonist mode; series mostly up to 76.8 µM
Outline: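 PPAR-gamma-UAS-bla HEK293 cells (3000/well, 1% charcoal/dextran-stripped FBS) were preincubated 6-6.5 h at 37 C, given titrated compounds, then stimulated with 50 nM rosiglitazone for 16 h. Beta-lactamase activity was read with CCF4 dye; IC50 came from Hill fits.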

[10] = target: Glucocorticoid receptor (Homo sapiens) (UniProt P04150); assay: qHTS assay for small molecule agonists of glucocorticoid receptor signaling (AID 588532; active = well fitted curve in the direction sought with a large enough effect in the signal ratio, with a control signal flat; the % refers to the signal ratio; also: potency is read from the fitted curve at half-maximal effect); settings: HeLa MMTV-bla, beta-lactamase ratio, agonist, 18 h; activation: stronger effect = higher value, percent of dexamethasone control, DMSO zero
Outline: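 MMTV-bla HeLa, beta-lactamase reporter; medium with 1% charcoal/dextran-stripped FBS; cpds up to 92 uM, 18 h, 37 C; CCF4 readout 460/530 nm; Hill fit → EC50, efficacy vs 0.1 uM dexamethasone = 100%.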

Sequence of Retinoic acid receptor RXR-alpha (Homo sapiens) (P19793 whole entry, looked up): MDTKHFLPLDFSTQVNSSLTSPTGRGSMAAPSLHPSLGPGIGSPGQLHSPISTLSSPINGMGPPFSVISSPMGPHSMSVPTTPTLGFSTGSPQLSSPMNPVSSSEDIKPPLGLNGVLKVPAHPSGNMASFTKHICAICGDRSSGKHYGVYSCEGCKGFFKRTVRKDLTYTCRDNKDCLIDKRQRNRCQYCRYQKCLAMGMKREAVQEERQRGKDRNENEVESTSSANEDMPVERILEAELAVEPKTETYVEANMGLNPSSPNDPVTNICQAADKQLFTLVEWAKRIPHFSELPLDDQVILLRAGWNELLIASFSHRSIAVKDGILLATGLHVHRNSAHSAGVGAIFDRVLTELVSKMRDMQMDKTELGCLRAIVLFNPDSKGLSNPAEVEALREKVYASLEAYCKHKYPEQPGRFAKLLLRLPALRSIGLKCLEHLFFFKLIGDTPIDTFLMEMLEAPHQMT
Sequence of Thyroid hormone receptor beta (Homo sapiens) (P10828 whole entry, looked up): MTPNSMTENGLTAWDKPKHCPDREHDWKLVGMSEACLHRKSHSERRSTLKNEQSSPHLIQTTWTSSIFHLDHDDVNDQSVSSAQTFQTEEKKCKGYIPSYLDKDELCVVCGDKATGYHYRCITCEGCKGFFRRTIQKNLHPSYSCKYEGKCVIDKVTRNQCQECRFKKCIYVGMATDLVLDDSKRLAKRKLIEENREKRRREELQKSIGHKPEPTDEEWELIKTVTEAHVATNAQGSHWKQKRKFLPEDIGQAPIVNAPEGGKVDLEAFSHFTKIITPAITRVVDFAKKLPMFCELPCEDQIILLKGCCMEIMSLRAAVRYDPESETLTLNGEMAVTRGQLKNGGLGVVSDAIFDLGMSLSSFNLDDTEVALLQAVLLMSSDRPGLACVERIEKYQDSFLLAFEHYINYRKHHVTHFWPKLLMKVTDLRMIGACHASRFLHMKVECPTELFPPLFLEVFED
Sequence of Glucocorticoid receptor (Homo sapiens) (P04150 whole entry, looked up): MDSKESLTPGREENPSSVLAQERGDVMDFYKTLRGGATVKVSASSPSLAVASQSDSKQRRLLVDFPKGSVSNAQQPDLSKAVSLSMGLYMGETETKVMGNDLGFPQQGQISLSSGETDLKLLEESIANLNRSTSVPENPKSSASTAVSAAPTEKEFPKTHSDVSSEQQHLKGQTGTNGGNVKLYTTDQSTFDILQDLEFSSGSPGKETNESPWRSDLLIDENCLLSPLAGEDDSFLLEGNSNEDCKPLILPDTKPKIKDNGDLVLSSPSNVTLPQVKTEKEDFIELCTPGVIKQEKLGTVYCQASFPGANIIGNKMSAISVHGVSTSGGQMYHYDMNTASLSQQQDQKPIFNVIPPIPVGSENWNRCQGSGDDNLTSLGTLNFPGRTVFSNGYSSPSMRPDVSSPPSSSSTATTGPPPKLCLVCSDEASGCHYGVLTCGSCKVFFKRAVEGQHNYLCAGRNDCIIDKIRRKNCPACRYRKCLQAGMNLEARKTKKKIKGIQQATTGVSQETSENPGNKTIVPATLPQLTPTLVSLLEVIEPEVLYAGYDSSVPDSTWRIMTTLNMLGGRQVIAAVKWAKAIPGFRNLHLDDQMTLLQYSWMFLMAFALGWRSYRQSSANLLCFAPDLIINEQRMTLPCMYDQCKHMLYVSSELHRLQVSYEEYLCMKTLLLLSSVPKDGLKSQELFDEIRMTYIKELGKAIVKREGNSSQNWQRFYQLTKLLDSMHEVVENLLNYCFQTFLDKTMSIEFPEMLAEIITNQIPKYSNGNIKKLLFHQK
Sequence of Peroxisome proliferator-activated receptor delta (Homo sapiens) (Q03181 whole entry, looked up): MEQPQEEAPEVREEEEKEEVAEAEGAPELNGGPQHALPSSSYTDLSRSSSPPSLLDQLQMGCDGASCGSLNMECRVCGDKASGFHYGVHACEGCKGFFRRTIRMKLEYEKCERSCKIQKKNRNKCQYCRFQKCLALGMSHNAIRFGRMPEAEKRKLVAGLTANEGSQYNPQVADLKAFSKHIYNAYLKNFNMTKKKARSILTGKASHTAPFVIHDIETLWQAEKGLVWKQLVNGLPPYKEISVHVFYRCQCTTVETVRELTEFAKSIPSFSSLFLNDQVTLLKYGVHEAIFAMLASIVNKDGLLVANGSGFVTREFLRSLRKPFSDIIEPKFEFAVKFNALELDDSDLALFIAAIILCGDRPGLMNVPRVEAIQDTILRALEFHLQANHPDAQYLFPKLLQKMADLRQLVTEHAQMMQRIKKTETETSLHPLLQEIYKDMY
Sequence of Peroxisome proliferator-activated receptor gamma (Homo sapiens) (P37231 whole entry, looked up): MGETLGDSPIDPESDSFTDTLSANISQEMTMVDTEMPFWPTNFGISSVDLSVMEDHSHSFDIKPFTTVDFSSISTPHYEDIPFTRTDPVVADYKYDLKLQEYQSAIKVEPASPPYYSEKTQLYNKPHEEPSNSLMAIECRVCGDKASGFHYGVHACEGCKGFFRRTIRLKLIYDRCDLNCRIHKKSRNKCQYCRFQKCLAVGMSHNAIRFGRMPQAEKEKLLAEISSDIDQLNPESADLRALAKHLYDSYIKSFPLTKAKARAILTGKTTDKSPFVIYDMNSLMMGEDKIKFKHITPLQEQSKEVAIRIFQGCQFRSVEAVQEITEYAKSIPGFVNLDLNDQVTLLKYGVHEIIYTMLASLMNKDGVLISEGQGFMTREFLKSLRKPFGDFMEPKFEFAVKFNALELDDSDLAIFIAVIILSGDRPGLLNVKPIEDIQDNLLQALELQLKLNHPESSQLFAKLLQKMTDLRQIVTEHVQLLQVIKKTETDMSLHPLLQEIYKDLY
Sequence of Vitamin D3 receptor (Homo sapiens) (P11473 whole entry, looked up): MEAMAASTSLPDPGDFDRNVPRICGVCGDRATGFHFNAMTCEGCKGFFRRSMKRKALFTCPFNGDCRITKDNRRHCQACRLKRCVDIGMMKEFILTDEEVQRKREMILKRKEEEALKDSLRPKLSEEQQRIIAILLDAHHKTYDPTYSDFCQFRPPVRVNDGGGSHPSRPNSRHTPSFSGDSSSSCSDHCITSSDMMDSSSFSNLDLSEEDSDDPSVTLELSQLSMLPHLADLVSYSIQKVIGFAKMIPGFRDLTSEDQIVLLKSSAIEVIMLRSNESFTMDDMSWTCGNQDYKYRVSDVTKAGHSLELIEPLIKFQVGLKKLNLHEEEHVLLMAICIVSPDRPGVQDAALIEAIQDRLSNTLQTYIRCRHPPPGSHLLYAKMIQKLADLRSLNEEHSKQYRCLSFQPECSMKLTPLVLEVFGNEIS

Row | SMILES | max response [1] | outcome [2] | outcome [3] | outcome [4] | max response [5] | outcome [6] | Potency [7] | Potency [8] | outcome [9] | Potency [10] | activation [10]
1 | O=c1[nH]c(=O)n([C@H]2C[C@H](O)[C@@H](CO)O2)cc1Br | -1.7% | inactive | inactive | inactive | 16.6% | inactive | inactive |  |  |  | 
2 | NC(=Nc1ccccc1)Nc1ccccc1 | 0.0144% and 57.9% | inactive | inactive |  | 3.91% | inactive | inactive | inactive | inactive |  | 
3 | C[C@]12C=CC(=O)C=C1CC[C@H]1[C@@H]3C[C@@H](O)[C@](O)(C(=O)CO)[C@@]3(C)C[C@H](O)[C@@]12F | 10.9% | inactive | inactive | inactive | -12% | inactive | inactive | inactive | inactive | 0.112 µM (active) | 
4 | O=C(O)CCCCCCCC(=O)O |  |  | inactive | inactive | -21.3% | inactive | inactive |  | inactive |  | 
5 | CC(C)(Oc1ccc(CCNC(=O)c2ccc(Cl)cc2)cc1)C(=O)O |  |  |  | inactive | 19.7% | inactive | inactive | inactive | inactive |  | -5.13% (inactive)
6 | NC(=O)N1c2ccccc2C=Cc2ccccc21 | 34.8% | inactive | inactive |  | -3.76% and -20.7% | inactive | inactive |  | inactive |  | 
7 | Nc1nc(N)c2nc(-c3ccccc3)c(N)nc2n1 |  |  |  |  |  |  | 22.4 µM (active) |  | inactive |  | 
8 | COC(=O)[C@H]1[C@H]2C[C@@H]3c4[nH]c5cc(OC)ccc5c4CCN3C[C@H]2C[C@@H](OC(=O)c2cc(OC)c(OC)c(OC)c2)[C@@H]1OC |  |  |  |  |  |  | inactive | inactive |  |  | 4.47% (inactive)
9 | COc1ccc(CN(CCN(C)C)c2ccccn2)cc1 | 15.1% | inactive | inactive |  | 16.3% | inactive | inactive |  |  |  | -0.651% (inactive)
10 | Nc1ncn([C@@H]2O[C@H](CO)[C@@H](O)[C@H]2O)c(=O)n1 |  |  |  |  | -23.8% | inactive | inactive | 7.94 µM (active) and 5.62 µM (active) |  |  | -7.09% (inactive) and -13.7% (inactive)
11 | CCCCNC(=O)NS(=O)(=O)c1ccc(C)cc1 | -29.2% and 9.07% | inactive | inactive | inactive | -17.3% | inactive | inactive | inactive | inactive |  | -10.2% (inactive)
12 | CN=C(NC#N)NCCSCc1nc[nH]c1C | -4.23% | inactive | inactive | inactive | 10.9% | inactive | inactive |  | inactive |  | 
13 | CCCCOCCOCCOCc1cc2c(cc1CCC)OCO2 | 7.63% | inactive | inactive |  | 14.8% and -2.85% | inactive | inactive |  | inactive |  | 
14 | Cc1ccc(S(=O)(=O)NC(=O)NN2CCCCCC2)cc1 | 47.3% | inactive | inactive | inactive | -3.25% | inactive | inactive | inactive | inactive |  | -1.16% (inactive)
15 | CC(=O)[C@@]1(O)CC[C@H]2[C@@H]3CCC4=CC(=O)CC[C@]4(C)[C@H]3CC[C@@]21C |  |  |  |  | 13.3% | inactive |  |  |  |  | 1.8% (inactive)
16 | COc1cc(Cc2cnc(N)nc2N)cc(OC)c1OC | 38% | inactive | inactive | inactive | 1.73% | inactive | inactive | inactive | inactive |  | -1.11% (inactive)
17 | CC(=O)Nc1nnc(S(N)(=O)=O)s1 |  |  | inactive |  | -3.24% | inactive |  |  | inactive |  | 
18 | C[C@]12CCC(=O)C=C1CC[C@@H]1[C@@H]2C(=O)C[C@@]2(C)[C@H]1CC[C@]2(O)C(=O)CO | 10.6% | inactive | inactive | inactive | 17.3% | inactive | inactive | 28.2 µM (active) | inactive |  | -0.667% (inactive)
